{"source": "PubChem BioAssay (NCATS)", "note": "Results filed as inconclusive are left out. Values without a mark were called inactive. The source made the active and inactive calls. Calls come from the whole dose curve; as a rule, active = well fitted inhibition curve with a large enough effect; inconclusive = small, poorly fitted or top-dose-only effect; inactive = flat fitted curve, though single readings scatter.", "data": [{"target": "Lysine-specific demethylase 5B (Homo sapiens) (UniProt Q9UGL1)", "sequence (Q9UGL1 whole entry, looked up)": "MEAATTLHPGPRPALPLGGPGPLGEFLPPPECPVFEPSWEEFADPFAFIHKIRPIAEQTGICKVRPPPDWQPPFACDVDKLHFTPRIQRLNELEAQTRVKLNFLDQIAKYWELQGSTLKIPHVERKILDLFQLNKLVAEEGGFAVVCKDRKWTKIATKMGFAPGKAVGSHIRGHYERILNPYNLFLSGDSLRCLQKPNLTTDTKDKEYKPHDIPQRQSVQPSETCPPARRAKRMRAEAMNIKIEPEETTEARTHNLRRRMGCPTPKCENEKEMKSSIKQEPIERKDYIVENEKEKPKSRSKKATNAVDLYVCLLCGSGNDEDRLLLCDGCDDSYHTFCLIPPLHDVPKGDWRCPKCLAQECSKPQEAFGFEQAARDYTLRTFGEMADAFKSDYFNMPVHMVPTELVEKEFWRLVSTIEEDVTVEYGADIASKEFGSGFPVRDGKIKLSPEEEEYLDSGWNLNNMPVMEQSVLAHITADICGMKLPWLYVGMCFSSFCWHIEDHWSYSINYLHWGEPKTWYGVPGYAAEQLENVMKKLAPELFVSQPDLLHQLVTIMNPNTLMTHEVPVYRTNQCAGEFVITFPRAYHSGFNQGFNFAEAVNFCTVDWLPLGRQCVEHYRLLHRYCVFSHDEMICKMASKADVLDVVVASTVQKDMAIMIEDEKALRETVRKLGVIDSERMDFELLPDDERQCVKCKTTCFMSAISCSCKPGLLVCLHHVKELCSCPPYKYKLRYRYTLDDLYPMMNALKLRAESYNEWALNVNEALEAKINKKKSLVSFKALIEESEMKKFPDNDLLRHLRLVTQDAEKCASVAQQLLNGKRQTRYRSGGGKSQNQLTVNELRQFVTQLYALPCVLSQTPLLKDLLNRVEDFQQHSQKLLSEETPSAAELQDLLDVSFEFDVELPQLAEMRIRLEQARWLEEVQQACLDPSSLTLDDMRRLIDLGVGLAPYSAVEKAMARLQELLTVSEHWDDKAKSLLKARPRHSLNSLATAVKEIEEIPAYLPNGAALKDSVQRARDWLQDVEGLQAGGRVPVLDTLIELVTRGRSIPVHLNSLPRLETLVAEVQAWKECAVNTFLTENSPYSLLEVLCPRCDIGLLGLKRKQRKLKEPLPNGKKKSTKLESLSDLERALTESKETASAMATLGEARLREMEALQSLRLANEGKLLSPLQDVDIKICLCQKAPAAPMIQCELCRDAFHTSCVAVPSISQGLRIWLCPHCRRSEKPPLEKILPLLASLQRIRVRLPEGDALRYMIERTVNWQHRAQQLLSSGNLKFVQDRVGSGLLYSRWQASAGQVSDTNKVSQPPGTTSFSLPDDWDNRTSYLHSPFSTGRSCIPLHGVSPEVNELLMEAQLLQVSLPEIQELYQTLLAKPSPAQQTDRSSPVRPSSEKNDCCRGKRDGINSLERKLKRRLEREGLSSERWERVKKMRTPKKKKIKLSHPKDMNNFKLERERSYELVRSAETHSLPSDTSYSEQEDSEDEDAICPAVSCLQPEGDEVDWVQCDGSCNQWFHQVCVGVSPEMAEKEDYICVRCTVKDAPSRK", "assay": "Optimization screen for KDM5B Histone Demethylases FDH coupled qHTS against the LOPAC library (AID 1347166); note: 0% is about no effect", "details": "KDM5B demethylation, FDH-coupled NADH fluorescence (FDH is formaldehyde dehydrogenase); series mostly up to 57.5 µM; activity, negative = inhibition: at the top concentration", "outline": "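KDM5BDeltaAP (200nM final) preincubated 10 min with compound, then 12.5uM H3K4Me3, 25uM a-ketoglutarate, ascorbate, Fe(II), NAD+ and FDH added; 50mM HEPES pH 7.5, 0.01% Tween-20. NADH fluorescence (340/450 nm) change over 30 min, room temperature.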", "units": {"activity, negative = inhibition": "%"}, "values": [{"compound": "CCOC(=O)C(C)(C)Oc1ccc(Cl)cc1", "activity, negative = inhibition": -5.93}, {"compound": "OCCN1CCN(CCCN2c3ccccc3Sc3ccc(C(F)(F)F)cc32)CC1", "activity, negative = inhibition": -11.7}, {"compound": "COc1ccc(CCN(C)CCCC(C#N)(c2ccc(OC)c(OC)c2)C(C)C)cc1OC", "note": "(stereo not drawn)", "activity, negative = inhibition": -6.88}, {"compound": "CS(=O)(=O)Nc1ccc([N+](=O)[O-])cc1Oc1ccccc1", "activity, negative = inhibition": -20}, {"compound": "Nc1ccn([C@H]2CC[C@@H](CO)O2)c(=O)n1", "activity, negative = inhibition": 0.519}, {"compound": "CC#C[C@]1(O)CC[C@H]2[C@@H]3CCC4=CC(=O)CCC4=C3[C@@H](c3ccc(N(C)C)cc3)C[C@@]21C", "activity, negative = inhibition": -10}, {"compound": "COC(=O)Nc1nc2ccc(C(=O)c3cccs3)cc2[nH]1", "activity, negative = inhibition": -8.17}, {"compound": "CN1C2CCC1CC(OC(=O)C(CO)c1ccccc1)C2", "note": "(stereo not drawn)", "outcome": "inactive"}, {"compound": "CN1CCC(=C2c3ccccc3C=Cc3ccccc32)CC1", "activity, negative = inhibition": -1.92}, {"compound": "Nc1c2c(nc3ccccc13)CCCC2", "activity, negative = inhibition": -7.94}, {"compound": "CC(C)(Oc1ccc(C2CC2(Cl)Cl)cc1)C(=O)O", "note": "(stereo not drawn)", "activity, negative = inhibition": 1.4}, {"compound": "NCCc1cnc[nH]1", "activity, negative = inhibition": -9.3}, {"compound": "NC12CC3CC(CC(C3)C1)C2", "activity, negative = inhibition": -6.43}, {"compound": "CCC1(C)CC(=O)NC1=O", "note": "(stereo not drawn)", "activity, negative = inhibition": -4.98}, {"compound": "CCOC(=O)c1ncn2c1CN(C)C(=O)c1cc(F)ccc1-2", "activity, negative = inhibition": -5.19}, {"compound": "Clc1ccc2c(c1)C(N1CCNCC1)=Nc1ccccc1O2", "activity, negative = inhibition": -3.41}, {"compound": "Clc1ccc2nsnc2c1NC1=NCCN1", "activity, negative = inhibition": -10}, {"compound": "CN1CCN2c3ccccc3Cc3ccccc3C2C1", "note": "(stereo not drawn)", "activity, negative = inhibition": -2.51}, {"compound": "Fc1ccc([C@@H]2CCNC[C@H]2COc2ccc3c(c2)OCO3)cc1", "activity, negative = inhibition": -4.04}, {"compound": "NS(=O)(=O)c1cc2c(cc1Cl)NCNS2(=O)=O", "activity, negative = inhibition": -7.48}, {"compound": "COc1ccc(C2CNC(=O)C2)cc1OC1CCCC1", "note": "(stereo not drawn)", "activity, negative = inhibition": -5.67}, {"compound": "Cn1cnc2c1c(=O)[nH]c(=O)n2C", "activity, negative = inhibition": -6.65}, {"compound": "COc1ccccc1N1CCN(CC(O)COc2cccc3ccccc23)CC1", "note": "(stereo not drawn)", "activity, negative = inhibition": -29.4}, {"compound": "Cc1cn([C@H]2C=C[C@@H](CO)O2)c(=O)[nH]c1=O", "activity, negative = inhibition": -3.2}, {"compound": "Cc1cc(C(C)(C)C)cc(C)c1CC1=NCCN1", "activity, negative = inhibition": -3.4}, {"compound": "CN1C(C(=O)Nc2ccccn2)=C(O)c2ccccc2S1(=O)=O", "activity, negative = inhibition": -8.12}, {"compound": "COc1nc(C)nc(Cl)c1NC1=NCCN1", "activity, negative = inhibition": -4.07}, {"compound": "CCN1CCCC1CNC(=O)c1cc(S(=O)(=O)CC)c(N)cc1OC", "note": "(stereo not drawn)", "activity, negative = inhibition": -12.3}]}]}
